The record followed here is ChEMBL document CHEMBL4296183, “CO-ADD screening of NIH NCI Natural Product Set III” (2020).

Experiment [1] relates to Staphylococcus aureus. In words: Antibacterial activity against Staphylococcus aureus MRSA ATCC 43300 (CO-ADD:GP_020); MIC in CAMBH media using NBS plates, by Resazurin F(560/590). The format is functional. The settings on record: Concentration 20 uM, ASSAY_TEST Inhibition of Bacterial Growth, detection method Resazurin, Fluorescence (ex560/em590), MEDIA CAMHB, plate type 384well, CORNING #3640, time 18 hr. Background: Alamar Blue is a resazurin reagent that responds to reducing activity.

Experiment [2] relates to Acinetobacter baumannii. In words: Antibacterial activity against Acinetobacter baumannii ATCC 19606 (CO-ADD:GN_034); MIC in CAMBH media using NBS plates, by Resazurin F(560/590). It counts as functional. The settings on record: Concentration 20 uM, ASSAY_TEST Inhibition of Bacterial Growth, detection method Resazurin, Fluorescence (ex560/em590), MEDIA CAMHB, plate type 384well, CORNING #3640, time 18 hr.

For experiment [3], the system named is Escherichia coli. In words: Antibacterial activity against Escherichia coli ATCC 25922 (CO-ADD:GN_001); MIC in CAMBH media using NBS plates, by Resazurin F(560/590). The format is functional. The note with it: Concentration 20 uM, ASSAY_TEST Inhibition of Bacterial Growth, detection method Resazurin, Fluorescence (ex560/em590), MEDIA CAMHB, plate type 384well, CORNING #3640, time 18 hr.

In experiment [4] the test system is Klebsiella pneumoniae. The note with it: Concentration 20 uM; ASSAY_TEST Inhibition of Bacterial Growth; detection method Absorption (OD600); MEDIA CAMHB; plate type 384well; NBS; CORNING #3640; time 18 hr.
In experiment [5] the test system is Candida albicans. The settings on record: 20 µM.
Experiment [6] relates to Cryptococcus neoformans. The note with it: Concentration 20 uM; ASSAY_TEST Inhibition of Fungal Growth; detection method Resazurin; Absorption (OD600-OD570); plate type 384well; NBS; CORNING #3640.

For part of these data: Measured potencies and affinities stand elsewhere.

For `CCCCCC(O)C1C(=O)OC(C)C(O)/C=C/C=C/C=C/C=C/C=C(\C)C(O)C(O)C(O)CC(O)CC(O)CC(O)CC(O)CC1O` (stereo not given), the Inhibition – broadly, the relative decrease from the control value, in per cent – in experiment [1] is -5.29%; in experiment [2], 1.14%; in experiment [3], 2.6%; in experiment [4] it was 3.06%; in experiment [5], -5.54%; in experiment [6] it was -5.55%.
`COc1ccc2c(c1O)-c1c(OC)c(OC)cc3c1C(C2)N(C)CC3` (stereo not given): the Inhibition was 23.71% in experiment [1]; 2.34% in experiment [2]; 4.51% in experiment [3]; 6.13% in experiment [4]; -0.15% in experiment [5]; -10.21% in experiment [6].
`CC[C@@]1(O)C(=O)OCc2c1cc1n(c2=O)Cc2cc3ccccc3nc2-1` [CAMPTOTHECIN]: the Inhibition is 9.46% in experiment [1]; -0.94% in experiment [2]; 5.98% in experiment [3]; 5.61% in experiment [4]; 4.14% in experiment [5]; -6.71% in experiment [6].
For `COc1cccc2c1cc([N+](=O)[O-])c1c(C(=O)O)cc3c(c12)OCO3` [ARISTOLOCHIC ACID], the Inhibition in experiment [1] was -13.97%; in experiment [2] it was -2.12%; in experiment [3] it was 5.35%; in experiment [4], -1.07%; in experiment [5], 8.48%; in experiment [6], -6.51%.
On to `COc1c2c(c(CC=C(C)C)c3oc(=O)c(-c4ccc(O)cc4)c(O)c13)OC(C)(C)C=C2` [LONCHOCARPIC ACID], for which the Inhibition was 25.18% in experiment [1]; -13.6% in experiment [2]; 7.94% in experiment [3]; -4.69% in experiment [4]; -1.79% in experiment [5]; -11.25% in experiment [6].
On to `CC12C(=O)C=CCC1=CCC1C2CCC2(O)C(=O)OC3(C)C4CC5(C)C(COC16OC23C5C6=O)C(=O)O4` (stereo not given), for which the Inhibition in experiment [1] is 21.05%; in experiment [2] it was -16.5%; in experiment [3] it was 8.61%; in experiment [4], -1.2%; in experiment [5] it was -2.84%; in experiment [6], -7.36%.
In the case of `C=C1C(=O)OC2C1CCC(C)C1(O)C=CC(=O)C21C` (stereo not given), the Inhibition in experiment [1] is -5.72%; in experiment [2], -10.47%; in experiment [3], 2.36%; in experiment [4], 3.79%; in experiment [5], -0.93%; in experiment [6] it was -3.28%.
In the case of `CC(O)CCC(=O)c1ccoc1` (stereo not given), the Inhibition in experiment [1] was -1.39%; in experiment [2], -6.14%; in experiment [3], 1.51%; in experiment [4], -0.54%; in experiment [5] it was -0.15%; in experiment [6] it was -5.46%.
Turning to `OC1CN2CC[C@H](O)[C@@H]2C(O)[C@@H]1O` (stereo not given in full), the Inhibition in experiment [1] is -15.58%; in experiment [2], -6.5%; in experiment [3], 3.63%; in experiment [4], -1.47%; in experiment [5] it was 2.3%; in experiment [6] it was -9.42%.
`C=C1C(C)C2C(Cc3ccccc3)NC(=O)C23C(OC(C)=O)/C=C/C(C)(O)CC(C)C/C=C/C3C1O` (stereo not given): the Inhibition was -5.72% in experiment [1]; -9.16% in experiment [2]; -0.68% in experiment [3]; -1.52% in experiment [4]; 1.45% in experiment [5]; -3.95% in experiment [6].
As for `COc1ccc(C(=O)O[C@H]2CC[C@@]3(C)[C@@H]4CC[C@H]5[C@]6(O)C[C@H](O)[C@@]7(O)[C@@H](CN8C[C@@H](C)CC[C@H]8[C@@]7(C)O)[C@]6(O)C[C@@]53OC24O)cc1OC`, the Inhibition in experiment [1] was 16.97%; in experiment [2], -4.41%; in experiment [3], 7.62%; in experiment [4], 3.66%; in experiment [5], -1.53%; in experiment [6], -9.31%.
`CC(=O)O[C@@H]1[C@@H](O)C2=C3[C@]4(C)[C@@H]1C(C)(C)C(=O)C[C@@H]4[C@]3(O)[C@H](OC(C)=O)[C@@]1(C[C@@H]1C)C2=O`: the Inhibition is 17.09% in experiment [1]; -6.85% in experiment [2]; 0.22% in experiment [3]; 10.98% in experiment [4]; -0.55% in experiment [5]; -8.42% in experiment [6].
In the case of `C=C1C(=O)O[C@@H]2C[C@@H](C)[C@@H]3C=CC(=O)[C@@]3(C)[C@@H](O)[C@H]12` [HELENALIN], the Inhibition in experiment [1] was 9.39%; in experiment [2] it was -4.22%; in experiment [3] it was 4.79%; in experiment [4], 9.92%; in experiment [5] it was 2.42%; in experiment [6], -2.82%.
As for `CC(C)(O)C1C2OC(=O)C1C1(O)CC3OC34C(=O)OC2C14C` (stereo not given), the Inhibition in experiment [1] is -15.24%; in experiment [2], -3.06%; in experiment [3] it was 2.11%; in experiment [4] it was 1.65%; in experiment [5] it was 3.44%; in experiment [6] it was -6.7%.
With `CC1CCC2C(C)C3C(CC4C5CC=C6CC(OC7OC(CO)C(O)C(OC8OC(CO)C(O)C(O)C8O)C7OC7OC(C)C(O)C(O)C7O)CCC6(C)C5CCC43C)N2C1.Cl` (stereo not given), the Inhibition was -4.66% in experiment [1]; -5.32% in experiment [2]; -0.39% in experiment [3]; 4.14% in experiment [4]; -2.24% in experiment [5]; -10.4% in experiment [6].
Turning to `O=P1(N(CCCl)CCCl)NCCCO1` (stereo not given) [CYCLOPHOSPHAMIDE ANHYDROUS], the Inhibition was 22.17% in experiment [1]; -9.14% in experiment [2]; 1.21% in experiment [3]; 1.43% in experiment [4]; -2.64% in experiment [5]; -8.46% in experiment [6].
Regarding `CCN1C[C@]2(COC)[C@H](O)C[C@H](OC)[C@]34C1[C@H]([C@H](OC)[C@H]23)[C@]1(OC(C)=O)[C@H]2[C@@H](OC(=O)c3ccccc3)[C@](O)(C[C@H]24)[C@@H](OC)[C@@H]1O`, the Inhibition is 12.16% in experiment [1]; -8.01% in experiment [2]; 7.77% in experiment [3]; 3.92% in experiment [4]; -0.67% in experiment [5]; -9.39% in experiment [6].
With `CC[C@H]1CN2CCc3cc(OC)c(OC)cc3[C@@H]2C[C@@H]1C[C@H]1NCCc2c1[nH]c1ccc(O)cc21` [TUBULOSINE], the Inhibition was 2.68% in experiment [1]; -12.49% in experiment [2]; 3.63% in experiment [3]; -0.53% in experiment [4]; 2.67% in experiment [5]; -8.19% in experiment [6].
On to `C1CCC(NC2CCCCC2)CC1.COC1C(OC(=O)/C=C/C=C/C=C/C=C/C(=O)O)CCC2(CO2)C1C1(C)OC1CC=C(C)C` (stereo not given), for which the Inhibition is 16.49% in experiment [1]; -13.86% in experiment [2]; 8.82% in experiment [3]; -0.23% in experiment [4]; 9.6% in experiment [5]; -7.96% in experiment [6].
Turning to `CN1CCc2cc3c(cc2[C@H]1[C@@H]1OC(=O)c2c1ccc1c2OCO1)OCO3` [BICUCULLINE], the Inhibition was 11.14% in experiment [1]; -4.97% in experiment [2]; 3.43% in experiment [3]; 11.38% in experiment [4]; -1.4% in experiment [5]; -11.52% in experiment [6].
In the case of `COC1C(O)C(C)OC(OC2C(Oc3cccc4c(O)c5c(=O)oc6ccc(C)c7c(=O)oc(c34)c5c67)OC(C)C(O)C2O)C1O` (stereo not given), the Inhibition in experiment [1] is -17.7%; in experiment [2] it was -6.91%; in experiment [3], -0.53%; in experiment [4], 2.04%; in experiment [5] it was -2.79%; in experiment [6], -9.89%.
In the case of `COc1ccc2c3c([nH]c2c1)[C@H](C=C(C)C)N1C(=O)[C@@H]2CCCN2C(=O)[C@@H]1C3` [FUMITREMORGIN], the Inhibition is -0.07% in experiment [1]; 0.14% in experiment [2]; 5.9% in experiment [3]; -0.45% in experiment [4]; 1.52% in experiment [5]; -5.88% in experiment [6].
Regarding `CO[C@@H]1[C@H](O)CC[C@]2(CO2)[C@H]1[C@@]1(C)O[C@@H]1CC=C(C)C`, the Inhibition was 4.97% in experiment [1]; 1.38% in experiment [2]; 4.31% in experiment [3]; 14.33% in experiment [4]; 4.27% in experiment [5]; -4.91% in experiment [6].
For `CC[C@](C)(O)C(=O)O[C@H]1C(=O)O[C@@H]2C[C@H]3C(C)=C[C@H](O)[C@@H](O)[C@]3(C)[C@H]3[C@@]4(O)OC[C@]32[C@@H]1[C@@H](C)[C@H]4O`, the Inhibition in experiment [1] was 12.34%; in experiment [2], -9.38%; in experiment [3], 1.71%; in experiment [4], 10.36%; in experiment [5], 4.77%; in experiment [6], -4.27%.
Take `COc1ccc2c(c1OC)CN1CCc3cc4c(cc3C1C2)OCO4` (stereo not given) [TETRAHYDROBERBERINE]: the Inhibition in experiment [1] is 10.57%; in experiment [2] it was -8.62%; in experiment [3], 7.87%; in experiment [4], -2.26%; in experiment [5], -1.05%; in experiment [6] it was -13.18%.
Turning to `CCC/C=C/C=C/C(=O)OC1/C(=C/C(=O)OC)CC2CC(C(C)O)OC(=O)CC(O)CC3CC(OC(C)=O)C(C)(C)C(O)(CC4C/C(=C/C(=O)OC)CC(/C=C/C(C)(C)C1(O)O2)O4)O3` (stereo not given), the Inhibition in experiment [1] was 15.23%; in experiment [2], -8.5%; in experiment [3] it was 2.2%; in experiment [4], 8.82%; in experiment [5], -7.78%; in experiment [6], -7.31%.
`C[C@H]1CCC/C=C/[C@@H]2C[C@H](O)C[C@H]2[C@H](O)/C=C/C(=O)O1` [BREFELDIN A]: the Inhibition is 11.17% in experiment [1]; -7.42% in experiment [2]; 11.85% in experiment [3]; -5.16% in experiment [4]; 51.3% in experiment [5]; -9.22% in experiment [6].
Take `CC(=O)OC(C)(C)/C=C/C(=O)[C@](C)(O)[C@H]1[C@H](O)C[C@@]2(C)[C@@H]3CC=C4[C@@H](C=C(O)C(=O)C4(C)C)[C@]3(C)C(=O)C[C@]12C` [CUCURBITACIN E]: the Inhibition was -16.96% in experiment [1]; -9.18% in experiment [2]; 4.67% in experiment [3]; -1.27% in experiment [4]; -1.39% in experiment [5]; -7.52% in experiment [6].
With `CC1CCC2C(C)C(=O)OC3OC4(C)CCC1C32OO4` (stereo not given), the Inhibition in experiment [1] was 7.59%; in experiment [2], -3.18%; in experiment [3], 7.05%; in experiment [4], 14.85%; in experiment [5], 23.7%; in experiment [6] it was -16.17%.
Consider `CC1OC(=O)C2CC3CCCCC3C(/C=C/C3CCCC(C)N3C)C12` (stereo not given), for which the Inhibition in experiment [1] is 14.11%; in experiment [2], -6.83%; in experiment [3] it was 5.85%; in experiment [4], 4.75%; in experiment [5], 0.31%; in experiment [6], -10.1%.
